Measured values reported in PubChem BioAssay (NCI).
Compounds without any hit were thinned out: in the full panel of roughly 83,000, 20% have a hit.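 For each line, cells grew in 96-well plates with the test compound present at a single concentration for 48 hours.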 Unmarked numbers belong to inactive results. The source made the active and inactive calls.

test system: OVCAR-8 ovarian; assay: NCI-60 one-dose screen, 48 h (100 = growth as untreated, 0 = no growth, -100 = all killed); settings: 10 µM unless noted
Method: Growth inhibition of the OVCAR-8 human tumor cell line is measured as a screen for anti-cancer activity. Cells are grown in 96 well plates and exposed to the test compound for 48 hours. Compounds are tested at a single concentration, which is 10^-5 M for most compounds. The reported endpoint is percent growth (GI% or GIPRCNT), where numbers from 0 - 100% represent growth inhibition, and numbers from -100% - 0 represent cell death. For example, a value of 40 represents 60% growth inhibition. A value of 0 means no net growth occurred over the course of the experiment. A value of -40 indicates 40% of cells at the beginning of the experiment died by the end of the experiment. A value of -100 means all cells are dead at the end of the experiment.
NCI-60 Human Tumor Cell Lines Screen was performed using the standard one-dose NCI protocol, which is described in more detail at https://dtp.cancer.gov/discovery_development/nci-60/default.htm.
Compounds with GIPRCNT values below 10 were considered active. Activity score was based on GIPRCNT using the following formula: […]
Score is 0 for GIPRCNT values of 100 or above, 50 for GIPRCNT values of 0, and 100 for GIPRCNT values of -100.

SMILES	growth
CC12CCC(/C(=C/NNc3ccc([N+](=O)[O-])cc3[N+](=O)[O-])C1=O)C2(C)C (stereo not given)	72.7%
O=C(CCCCCCN1CC(=O)N2[C@@H](c3ccc(Cl)cc3)c3[nH]c4ccccc4c3C[C@H]2C1=O)NO	57.7%
COc1ccc(C2C(C#N)=C(N)Oc3c2sc2c(Br)cccc32)cc1 (stereo not given)	35.1%
O=C(CCCCNC(=O)c1cc(=O)c(O)co1)Nc1ccccc1	93.6%
N#Cc1nc(-c2ccc(F)cc2)oc1S(=O)(=O)N1CCN(c2ccc(F)cc2)CC1	71.4%
CC1=NN(c2ccc(Cl)cc2)CC1(C)N=O (stereo not given)	88.2%
C=NNc1ccccc1	95.1%
CC1=CCC[C@@H]2C1(C)CC[C@H](C)[C@@]2(C)CC1=CC(=O)C(SC(C)(C)C)=CC1=O (stereo not given in full)	91.8%
O=C(/C=C\c1ccco1)/C=C/c1ccco1	99.8%
COc1ccc(C/C(C)=C(\c2ccc(O)cc2)c2ccc(OCCN3CCCC3)cc2)cc1	103%
COc1ccc(C(c2cc(OC)c(OC)c(OC)c2)N2CCN(Cc3ccccc3)CC2)cc1 (stereo not given)	92.6%
Cc1nc2sc(C(=O)Nc3ccccc3)c(N)c2cc1C(=O)/C=C/c1ccccc1	-1.16% (active)
CCNc1nc(-c2ccc(F)cc2)c(C#N)c(=O)n1C	73.8%
COc1cc(Nc2ncccc2NC(=O)c2cn(Cc3cccc(Oc4ccccc4)c3)nn2)cc(OC)c1	87.8%
C[C@@H]1CC[C@@]2(OC1)O[C@H]1C[C@H]3[C@@H]4CC=C5C[C@@H](O[C@@H]6O[C@H](CO)[C@@H](O[C@@H]7O[C@@H](CO)[C@H](O)[C@H]7O)[C@H](O)[C@H]6O[C@@H]6O[C@@H](C)[C@H](O)[C@@H](O)[C@H]6O)CC[C@]5(C)[C@H]4CC[C@]3(C)[C@H]1[C@@H]2C	-91.2% (active)
COc1cc(-c2nc3ccc(C)cc3[nH]2)ccc1OCC(=O)N=Nc1c(O)[nH]c2ccc(Cl)cc12	-34.7% (active)
C=CC(C)(O)CC/C=C(\CO)C(=O)OC1C(C)OC(O[C@](C)(C=C)CC/C=C(\CO)C(=O)O[C@H]2C[C@@]3(C(=O)OC4OC(CO)C(O)C(O)C4OC4OC(C)C(OC5OC(CO)C(O)C5O)C(OC5OC(CO)C(O)C(O)C5O)C4O)C(CC2(C)C)C2=CCC4[C@@]5(C)CC[C@H](OC6OC(COC7OC(C)C(O)C(O)C7OC7OCC(O)C(O)C7O)C(O)C(O)C6NC(C)=O)C(C)(C)C5CC[C@@]4(C)[C@]2(C)C[C@H]3O)C(O)C1O (stereo not given in full)	10.3%
O=C(Cn1nnc2ccccc21)Nc1ccc(-c2nc3ccccc3s2)cc1	98.5%
Cn1cc(C(=O)c2nc(-c3c[nH]c4ccc(Br)cc34)no2)c2cc(Br)ccc21	48.6%
N=C(N)SCc1cccc2c(CSC(=N)N)cccc12	102%

SMILES	growth
CN(C)c1ccc(/C=C/C(=O)c2ccc(Nc3nc(Nc4ccc(F)cc4)nc(Nc4ccc(Cl)cc4)n3)cc2)cc1	48.8%
CN1CCN(Cc2cc(NC(=O)c3cccc(C#Cc4cccc5[nH]nc(N)c45)c3)cc(C(F)(F)F)c2)CC1	41%
Cc1ccc(N=Nc2c(N)nn(-c3ccccc3)c2N)cc1	41.6%
C=CCOC(=O)C1=C(C)NC(=O)NC1c1c(Cl)n(C)c2ccccc12 (stereo not given)	102%
CCN(CC)c1ccc(/C=N\NC(=O)c2cccc(Nc3ccnc(C(F)(F)F)c3)c2)c(O)c1	37.3%
COc1cc(Nc2c3ccc(Cl)cc3nc3ccc(OC)cc23)c2ncccc2c1	46.1%
CN1CCCc2cc(/C=C3/SC(=S)N(CCc4ccc(O)cc4)C3=O)ccc21	96.6%
CNC(=O)c1c(NC(=O)c2ccc(C(C)(C)C)cc2)sc2c(CN(C)C)c(O)ccc12	23.7%
O=c1nc(Nc2nc3ccccc3s2)[nH]c(=O)c2ccccc12	103%
COC(=O)c1c2c(c(C)[n+]([O-])c1C)C(=O)C=CC2=O	-6.72% (active)
CCCNc1nc2ccccc2c2c(=O)c3cccc(Cl)c3sc12	95.4%
Cc1cc(N2CCCCC2)nc(N2CCN(CC(=O)Nc3ccc4c(ccn4Cc4ccccc4)c3)CC2)n1	36.6%
Oc1c(CN2CCCC2)cc(COCc2ccccc2)c2cccnc12	9.92% (active)
CCOC(=O)c1c(C)nc2ccccc2c1/C=C/c1ccc(OC)cc1	57.6%
O=C(CCCCCCN1CC(=O)N2[C@@H](C3CCCCC3)c3[nH]c4ccccc4c3C[C@H]2C1=O)NO	54.1%
Nc1c(C(=O)Nc2ccncc2)sc2nc3c(cc12)CCCCC3	65.2%
CN1CCN(CCCOc2ccc3ncnc(Nc4ccc(Oc5cccc(F)c5)c(Cl)c4)c3c2)CC1	31.6%
S=c1[nH]c2cc(Cl)ccc2o1	115%
Cn1cc(-c2nonc2-c2c[nH]c3ccc(F)cc23)c2cc(Br)ccc21	40.5%
COc1ccc(C2=Nc3c(N)ncnc3NC(c3cccc(Nc4ccnc5cc(C(F)(F)F)ccc45)c3)C2)cc1 (stereo not given)	67.9%
